# Reference: PubChem BioAssay (Tox21)
# Values joined by “and” are separate entries in the source; they are usually repeats but may differ in a detail not shown here. Equal entries are not always repeated. Inconclusive results are not listed. Entries that show only a call come without a potency. Where a structure was tested more than once in an assay, its records may differ in their call. Active and inactive are the calls of the source. Calls come from the whole dose curve; as a rule, active = well fitted curve in the direction sought with a large enough effect in the repeat runs; inconclusive = weak or mixed curves; inactive = no such curve, though single readings can be large; an effect the other way counts as inactive or inconclusive.
# Key:
# [1] = qHTS RealTime-Glo MT Cell Viability Assay in HepG2 cells - 40 hour (AID 1224870); note: nearly all actives have a fitted effect of over 50% in size
# Method in brief: (§1)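 HepG2 cells mixed with RealTime-Glo MT reagents (NanoLuc plus cell-permeant prosubstrate) were seeded at 600 cells/well, incubated 5 h at 37 C/5% CO2, then pinned with compounds in DMSO; nonlytic luminescence tracked viability during 40 h treatment.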
# [2] = A CellTox Green Cytotoxicity Assay to monitor cytotoxicity in HEK293 cells - 40 hour (AID 1224871); note: nearly all actives have a fitted effect of over 45% in size
# Method in brief: (§2)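 Nonlytic real-time cytotoxicity: HEK293 + CellTox Green reagent plated, 5 h preincubation, pintool compound addition (23 nL in DMSO), 37 C for 40 h, fluorescence measured at successive time points.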
# [3] = qHTS RealTime-Glo MT Cell Viability Assay in HEK293 cells - 16 hour (AID 1224872); note: top concentration of the series differs between compounds; nearly all actives have a fitted effect of over 50% in size
# Method in brief: (§3)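 Assay medium contained NanoLuc luciferase plus cell-permeant prosubstrate, added with HEK293 cells at 600 cells/well. After 5 h at 37 C/5% CO2 compounds were added; plates stayed at 37 C for 40 h with serial luminescence reads.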
# [4] = qHTS RealTime-Glo MT Cell Viability Assay in HepG2 cells - 8 hour (AID 1224873); note: nearly all actives have a fitted effect of over 55% in size
# Method in brief: as §1
# [5] = qHTS RealTime-Glo MT Cell Viability Assay in HEK293 cells - 40 hour (AID 1224874); details: RealTime-Glo luminescence; max response: stronger effect = lower value; note: nearly all actives have a fitted effect of over 50% in size; note: potency is the fitted concentration of half-maximal effect
# Method in brief: (§4)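 Cells were seeded together with NanoLuc luciferase and a prosubstrate that viable cells reduce to a luciferase substrate. After a 5 h incubation at 37 C/5% CO2, compounds were added and luminescence was measured repeatedly during 40 h of treatment.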
# [6] = A CellTox Green Cytotoxicity Assay to monitor cytotoxicity in HEK293 cells - 24 hour (AID 1224875); note: series mostly up to about 77 µM; nearly all actives have a fitted effect of over 45% in size
# Method in brief: as §2
# [7] = A CellTox Green Cytotoxicity Assay to monitor cytotoxicity in HepG2 cells - 16 hour (AID 1224876); note: nearly all actives have a fitted effect of over 45% in size
# Method in brief: (§5)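 Read-out is fluorescence of a cyanine dye excluded from live cells that stains DNA of dead HepG2 cells, with signal proportional to cytotoxicity. Plates were read at 0, 8, 16, 24, 32 and 40 h after compound addition.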
# [8] = qHTS RealTime-Glo MT Cell Viability Assay in HepG2 cells - 32 hour (AID 1224877); note: nearly all actives have a fitted effect of over 55% in size
# Method in brief: (§6)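 qHTS, HepG2, 600 cells/well, RealTime-Glo (NanoLuc + prosubstrate) added with cells; 5 h preincubation; DMSO compound addition; 37 C; luminescence at 0/8/16/24/32/40 h.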
# [9] = A CellTox Green Cytotoxicity Assay to monitor cytotoxicity in HepG2 cells - 24 hour (AID 1224878); note: nearly all actives have a fitted effect of over 45% in size
# Method in brief: as §5
# [10] = A CellTox Green Cytotoxicity Assay to monitor cytotoxicity in HepG2 cells - 40 hour (AID 1224879); note: nearly all actives have a fitted effect of over 40% in size
# Method in brief: as §5
# [11] = qHTS RealTime-Glo MT Cell Viability Assay in HEK293 cells - 0 hour (AID 1224880)
# Method in brief: as §4
# [12] = A CellTox Green Cytotoxicity Assay to monitor cytotoxicity in HEK293 cells - 32 hour (AID 1224881); note: nearly all actives have a fitted effect of over 40% in size
# Method in brief: as §2
# [13] = A CellTox Green Cytotoxicity Assay to monitor cytotoxicity in HepG2 cells - 0 hour (AID 1224882); note: nearly all actives have a fitted effect of over 35% in size
# Method in brief: as §5
# [14] = A CellTox Green Cytotoxicity Assay to monitor cytotoxicity in HepG2 cells - 32 hour (AID 1224883); note: nearly all actives have a fitted effect of over 50% in size
# Method in brief: as §5
# [15] = A CellTox Green Cytotoxicity Assay to monitor cytotoxicity in HEK293 cells - 8 hour (AID 1224884); note: nearly all actives have a fitted effect of over 35% in size
# Method in brief: as §2
# [16] = qHTS RealTime-Glo MT Cell Viability Assay in HepG2 cells - 16 hour (AID 1224885); note: nearly all actives have a fitted effect of over 50% in size
# Method in brief: as §6
# [17] = qHTS RealTime-Glo MT Cell Viability Assay in HEK293 cells - 24 hour (AID 1224886); note: nearly all actives have a fitted effect of over 50% in size; note: potency is the fitted concentration of half-maximal effect
# Method in brief: as §3
# [18] = qHTS RealTime-Glo MT Cell Viability Assay in HEK293 cells - 8 hour (AID 1224887)
# Method in brief: as §4
# [19] = A CellTox Green Cytotoxicity Assay to monitor cytotoxicity in HEK293 cells - 16 hour (AID 1224888); note: nearly all actives have a fitted effect of over 35% in size
# Method in brief: as §2
# [20] = qHTS RealTime-Glo MT Cell Viability Assay in HepG2 cells - 0 hour (AID 1224889); note: nearly all actives have a fitted effect of over 50% in size
# Method in brief: as §6
compound,measurement,setting,value
CC1(C)CC(N)CC(C)(CN)C1 (centres undefined),outcome,[1],inactive
same,Potency,[2],inactive
same,Potency,[3],inactive
same,Potency,[4],inactive
same,max response,[5],-9.67% (inactive) and 2.41% (inactive)
same,Potency,[6],inactive
same,outcome,[7],inactive
same,outcome,[8],inactive
same,Potency,[9],inactive
same,Potency,[10],inactive
same,outcome,[11],inactive
same,Potency,[12],inactive
same,outcome,[13],inactive
same,Potency,[14],inactive
same,outcome,[15],inactive
same,Potency,[16],inactive
same,Potency,[17],inactive
same,Potency,[18],inactive
same,Potency,[19],inactive
COc1ccc(N)c(C)c1,outcome,[1],inactive
same,Potency,[2],inactive
same,Potency,[3],inactive
same,Potency,[4],inactive
same,max response,[5],9.17% (inactive) and 3.97% (inactive)
same,Potency,[6],inactive
same,outcome,[7],inactive
same,outcome,[8],inactive
same,Potency,[9],inactive
same,Potency,[10],inactive
same,outcome,[11],inactive
same,Potency,[12],inactive
same,outcome,[13],inactive
same,Potency,[14],inactive
same,outcome,[15],inactive
same,Potency,[16],inactive
same,Potency,[17],inactive
same,Potency,[18],inactive
same,Potency,[19],inactive
CC(CCl)OP(=O)(OC(C)CCl)OC(C)CCl (centres undefined),outcome,[1],inactive
same,Potency,[2],inactive
same,Potency,[3],inactive
same,Potency,[4],inactive
same,max response,[5],-21.3% (inactive) and -15.3% (inactive)
same,Potency,[6],inactive
same,outcome,[7],inactive
same,outcome,[8],inactive
same,Potency,[9],inactive
same,Potency,[10],inactive
same,outcome,[11],inactive
same,Potency,[12],inactive
same,outcome,[13],inactive
same,Potency,[14],inactive
same,outcome,[15],inactive
same,Potency,[16],inactive
same,Potency,[17],inactive
same,Potency,[18],inactive
same,Potency,[19],inactive
CC1(C)OC[C@@H]2O[C@@]3(C(=O)O)OC(C)(C)O[C@H]3[C@@H]2O1,outcome,[1],inactive
same,Potency,[2],inactive
same,Potency,[3],inactive
same,Potency,[4],inactive
same,max response,[5],-6.82% (inactive) and 4.68% (inactive)
same,Potency,[6],inactive
same,outcome,[7],inactive
same,outcome,[8],inactive
same,Potency,[9],inactive
same,Potency,[10],inactive
same,outcome,[11],inactive
same,Potency,[12],inactive
same,outcome,[13],inactive
same,Potency,[14],inactive
same,outcome,[15],inactive
same,Potency,[16],inactive
same,Potency,[17],inactive
same,Potency,[18],inactive
same,Potency,[19],inactive
CCCCCCC=O,outcome,[1],inactive
same,Potency,[2],inactive
same,Potency,[3],inactive
same,Potency,[4],inactive
same,max response,[5],0.391% (inactive) and 24.5% (inactive)
same,Potency,[6],inactive
same,outcome,[7],inactive
same,outcome,[8],inactive
same,Potency,[9],inactive
same,Potency,[10],inactive
same,outcome,[11],inactive
same,Potency,[12],inactive
same,outcome,[13],inactive
same,Potency,[14],inactive
same,outcome,[15],inactive
same,Potency,[16],inactive
same,Potency,[17],inactive
same,Potency,[18],inactive
same,Potency,[19],inactive
CCCCCCCCCCCCCCCCO,outcome,[1],inactive
same,Potency,[2],inactive
same,Potency,[3],inactive
same,Potency,[4],inactive
same,max response,[5],-1.41% (inactive)
same,Potency,[6],inactive
same,outcome,[7],inactive
same,outcome,[8],inactive
same,Potency,[9],inactive
same,Potency,[10],inactive
same,outcome,[11],inactive
same,Potency,[12],inactive
same,outcome,[13],inactive
same,Potency,[14],inactive
same,outcome,[15],inactive
same,Potency,[16],inactive
same,Potency,[17],inactive
same,Potency,[18],inactive
same,Potency,[19],inactive
O=C1CCCC1,outcome,[1],inactive
same,Potency,[2],inactive
same,Potency,[3],inactive
same,Potency,[4],inactive
same,max response,[5],-0.988% (inactive) and 5.09% (inactive)
same,Potency,[6],inactive
same,outcome,[7],inactive
same,outcome,[8],inactive
same,Potency,[9],inactive
same,Potency,[10],inactive
same,outcome,[11],inactive
same,Potency,[12],inactive
same,outcome,[13],inactive
same,Potency,[14],inactive
same,outcome,[15],inactive
same,Potency,[16],inactive
same,Potency,[17],inactive
same,Potency,[18],inactive
same,Potency,[19],inactive
COc1ccc(OC)cc1,outcome,[1],inactive
same,Potency,[2],inactive
same,Potency,[3],inactive
same,Potency,[4],inactive
same,max response,[5],5.27% (inactive) and 14.7% (inactive)
same,Potency,[6],inactive
same,outcome,[7],inactive
same,outcome,[8],inactive
same,Potency,[9],inactive
same,Potency,[10],inactive
same,outcome,[11],inactive
same,Potency,[12],inactive
same,outcome,[13],inactive
same,Potency,[14],inactive
same,outcome,[15],inactive
same,Potency,[16],inactive
same,Potency,[17],inactive
same,Potency,[18],inactive
same,Potency,[19],inactive
C=CC[N+](C)(C)CC=C,outcome,[1],inactive
same,Potency,[2],inactive
same,Potency,[3],inactive
same,Potency,[4],inactive
same,max response,[5],2.31% (inactive) and 7.96% (inactive)
same,Potency,[6],inactive
same,outcome,[7],inactive
same,outcome,[8],inactive
same,Potency,[9],inactive
same,Potency,[10],inactive
same,outcome,[11],inactive
same,Potency,[12],inactive
same,outcome,[13],inactive
same,Potency,[14],inactive
same,outcome,[15],inactive
same,Potency,[16],inactive
same,Potency,[17],inactive
same,Potency,[18],inactive
same,Potency,[19],inactive
OC1C(O)C(O)C(O)C(O)C1O (centres undefined),outcome,[1],inactive
same,Potency,[2],inactive
same,Potency,[3],inactive
same,Potency,[4],inactive
same,max response,[5],9.45% (inactive) and 0% (inactive)
same,Potency,[6],inactive
same,outcome,[7],inactive
same,outcome,[8],inactive
same,Potency,[9],inactive
same,Potency,[10],inactive
same,outcome,[11],inactive
same,Potency,[12],inactive
same,outcome,[13],inactive
same,Potency,[14],inactive
same,outcome,[15],inactive
same,Potency,[16],inactive
same,Potency,[17],inactive
same,Potency,[18],inactive
same,Potency,[19],inactive
C[C@]12CC[C@@H]3c4ccc(O)cc4CC[C@H]3[C@@H]1C[C@@H](O)[C@@H]2O,outcome,[1],inactive
same,Potency,[2],inactive
same,Potency,[3],inactive
same,Potency,[4],inactive
same,max response,[5],-25.2% (inactive)
same,Potency,[6],inactive
same,outcome,[7],inactive
same,outcome,[8],inactive
same,Potency,[9],inactive
same,Potency,[10],inactive
same,outcome,[11],inactive
same,Potency,[12],inactive
same,outcome,[13],inactive
same,Potency,[14],inactive
same,outcome,[15],inactive
same,Potency,[16],inactive
same,Potency,[17],inactive
same,Potency,[18],inactive
same,Potency,[19],inactive
CNC(=S)N(C)C,outcome,[1],inactive
same,Potency,[2],inactive
same,Potency,[3],inactive
same,Potency,[4],inactive
same,Potency,[5],11.6 µM (active)
same,max response,[5],3.02% (inactive)
same,Potency,[6],inactive
same,outcome,[7],inactive
same,outcome,[8],inactive
same,Potency,[9],inactive
same,Potency,[10],inactive
same,outcome,[11],inactive
same,Potency,[12],inactive
same,outcome,[13],inactive
same,Potency,[14],inactive
same,outcome,[15],inactive
same,Potency,[16],inactive
same,Potency,[17],inactive and 13 µM (active)
same,Potency,[18],inactive
same,Potency,[19],inactive
same,Potency,[20],inactive
Clc1ccccn1,outcome,[1],inactive
same,Potency,[2],inactive
same,Potency,[3],inactive
same,Potency,[4],inactive
same,max response,[5],5.77% (inactive) and 7.16% (inactive)
same,Potency,[6],inactive
same,outcome,[7],inactive
same,outcome,[8],inactive
same,Potency,[9],inactive
same,Potency,[10],inactive
same,outcome,[11],inactive
same,Potency,[12],inactive
same,outcome,[13],inactive
same,Potency,[14],inactive
same,outcome,[15],inactive
same,Potency,[16],inactive
same,Potency,[17],inactive
same,Potency,[18],inactive
same,Potency,[19],inactive
